Each structure is given as a SMILES string. Screen size: about 190,000 compounds; about 1,300 (0.68%) were called active. Only a selection was taken, and actives are over-represented in it overall. Unmarked numbers belong to inactive results. Rule as the data show it: active = inhibition above about 50%; inactive = the rest.

The assay deals with Mannose-6-phosphate isomerase (Homo sapiens) (UniProt P34949). Briefly: human PMI inhibitors, high substrate, primary screen, biochemical, fluorescence intensity, high mannose 6-phosphate (AID 1220). To be noted: recombinant PMI enzyme, coupled fluorescence intensity; at 20 µM; hits give high values.
Chain of Mannose-6-phosphate isomerase (Homo sapiens) (P34949 whole entry, looked up): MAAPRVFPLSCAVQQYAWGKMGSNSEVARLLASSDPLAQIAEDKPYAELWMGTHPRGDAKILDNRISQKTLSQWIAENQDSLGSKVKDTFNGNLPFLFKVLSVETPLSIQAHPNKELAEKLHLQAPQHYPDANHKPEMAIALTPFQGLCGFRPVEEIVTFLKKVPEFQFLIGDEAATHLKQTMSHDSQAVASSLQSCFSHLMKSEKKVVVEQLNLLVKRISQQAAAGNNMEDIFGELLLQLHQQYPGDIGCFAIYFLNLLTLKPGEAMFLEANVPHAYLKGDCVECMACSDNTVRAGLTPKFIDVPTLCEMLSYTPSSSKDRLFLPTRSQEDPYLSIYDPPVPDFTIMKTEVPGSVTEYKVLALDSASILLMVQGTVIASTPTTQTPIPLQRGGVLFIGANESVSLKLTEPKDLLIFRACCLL
For orientation: inhibition means the change of the read-out against control, counted positive when it falls. Turning to `Cc1ccc(N2C(=O)NC(NC(=O)C(C)(C)C)(C(F)(F)F)C2=O)cc1` (configuration not stated), the inhibition is 4.9%.
In the case of `N#CC1=C(N)SC2(CCCCC2)SC1c1ccccc1` (configuration not stated) it was -5.5%; in that of `CN(c1ncc(C(F)(F)F)cc1Cl)N1C(=O)c2cccc([N+](=O)[O-])c2C1=O`, 6.1%; in that of `COc1ccc(-c2nnc(SC)o2)c(OC)c1`, 2%.
Consider `COc1ccc(-c2nnn(CC(=O)N(CCCN3CCOCC3)C(C(=O)NC3CCCC3)c3ccco3)n2)cc1` (configuration not stated), for which the inhibition was 8.7%.
In the case of `CCC1CCCCN1CCNC(=O)C1CCN(S(=O)(=O)c2c(C)noc2C)CC1` (configuration not stated) it was 1.5%.
In the case of `O=[N+]([O-])c1cc([N+](=O)[O-])c2c(=Nc3ccccc3)n(-c3ccccc3)n(O)c2c1` it was 52.9% (active); in that of `Cc1ccc(C(=O)COC(=O)c2c(C)cc(=O)oc2C)cc1[N+](=O)[O-]`, 58.1% (active); in that of `COC(=O)CN1C(=O)C2(C(C#N)=C(N)Oc3c2c(C)nn3-c2ccccc2)c2ccccc21` (configuration not stated), 58.9% (active).
In the case of `Cc1ccc(C(=O)c2c[nH]cc2-c2ccccc2)cc1` it was 4.1%.
For `COc1cc(/C=N/NC(=O)CC2(C)OCCCO2)ccc1OCc1ccccc1`, the inhibition was 2.4%.
Turning to `CCOc1ccc2[nH]c(=O)c(CN(CCO)C(=O)c3ccccc3F)cc2c1`, the inhibition is -1%.
In the case of `CCOc1ccc2oc(C(=O)NC3CCN(Cc4ccccc4)CC3)c(C)c2c1` it was -4.4%; in that of `COc1ccc(C(NC(C)=O)c2cc(Cl)c3cccnc3c2O)cc1OC` (configuration not stated), 55.7% (active); in that of `CCCC(=O)N1c2ccccc2C(=C2SC(C(=O)OC)=C(C(=O)OC)S2)C(=S)C1(C)C`, 32.9%.
In the case of `CC1CN(C(NC(=O)c2ccccc2)C(Cl)(Cl)Cl)CC(C)O1` (configuration not stated) it was -6.4%; in that of `O=C(Cc1c(Cl)cccc1Cl)NC1=NCCS1`, -5.2%.
In the case of `CC1=CC(=NOC(=O)c2cccc([N+](=O)[O-])c2)C=C(C)C1=O` it was 19.6%; in that of `CCN1CCc2c(OCC(=O)N3CCC(C)CC3)cccc2C1=O`, -8.8%; in that of `COc1ccc(NC(=S)Nc2ncccc2C)cc1OC`, 55.1% (active).
On to `Oc1c(CN2CCc3ccccc3C2)cc(Cl)c2cccnc12`, for which the inhibition was 48.3%.
In the case of `Cc1ccc(OCCOc2cccc3ccc(C)nc23)c([N+](=O)[O-])c1` it was 55% (active); in that of `Cc1cc(N=Cc2cc(Cl)ccc2O)no1`, 14.2%.
In the case of `Cc1cc(C)n(-c2ccc(C(=O)O)cc2)n1` it was 30.6%.
In the case of `O=C(Cn1nc(C(F)(F)F)c2c1CCC2)N1CCN(c2ccccc2)CC1` it was 9.9%; in that of `CCC(=O)Nc1cccc(NC(=O)COc2ccc(OC)cc2)c1`, 6.7%.
For `CN(C)/C=C/C(=O)c1cnc(-c2ccc(Cl)cc2)s1`, the inhibition was 0.9%.
In the case of `COc1cc2c(cc1NCc1ccc3c(c1)OCO3)oc1ccccc12` it was 32.3%.
In the case of `Nc1c(C(=O)NCc2ccccc2)c2nc3ccccc3nc2n1CCCN1CCOCC1` it was 49%; in that of `CCOC(=O)c1ccccc1NC(=O)CSc1ccccc1`, -10.2%.
In the case of `CCOc1ccc(C(CC(=O)O)NC(=O)c2cccs2)cc1OC` (configuration not stated) it was -10.3%; in that of `CC(C)c1ccc(/C=N/NC(=O)c2cccc(Cl)c2)cc1`, -5.5%; in that of `CCN1C(=O)/C(=C\C=C2/C=CC=CN2CC)SC1=S`, 65.6% (active).
For `CN(C)c1ccc(/C(=N\O)c2ccccc2)cc1`, the inhibition is 5.9%.
In the case of `C#CCNC(=O)C1CCN(c2ccc(S(=O)(=O)N3CCOCC3)cc2Cl)CC1` it was -1.4%.
With `CC(=O)Nc1ccc(-c2nc(C)c(C(C)=O)n2O)cc1`, the inhibition is 22.6%.
In the case of `CCOc1cc(C2C(C#N)=C(N)Oc3n[nH]c(-c4ccncc4)c32)cc([N+](=O)[O-])c1O` (configuration not stated) it was 24.5%; in that of `COc1ccc(/C=N/NS(=O)(=O)c2ccccc2)cc1OC(=O)c1ccc(C)cc1`, 6.9%; in that of `NS(=O)(=O)c1ccc(CCNC(=O)NC2(C(F)(F)F)Oc3ccccc3O2)cc1`, -9.2%.
As for `Cc1ccc2oc(=O)c(/C=C(\O)CC(C)C)nc2c1`, the inhibition was 10.4%.
In the case of `O=[N+]([O-])c1ccc(N2CCOCC2)cc1SCc1ccco1` it was 68.5% (active); in that of `CC1(CC(=O)N/N=C/c2ccc(OCc3ccc(Cl)cc3Cl)cc2)OCCCO1`, 10.6%; in that of `CCOC(=O)C1CCN(S(=O)(=O)c2ccc(C(=O)OC)cc2)CC1`, -3.3%.
For the molecule `O=C(c1cc(F)c(F)cc1Cl)N1CCN(c2ccc([N+](=O)[O-])c3ncccc23)CC1`, the inhibition was 46.1%.
For `COC(=O)C/C=C/[C@@H](C)[C@@H](/C=N/OCC[C@@H]1C=C[C@H](OC(C)=O)[C@@H](COC(C)=O)O1)NS(=O)(=O)c1ccc(C)cc1`, the inhibition was -6.1%.
In the case of `Cc1ccc(C2NC(=O)NC(O)(C(F)(F)F)C2C(=O)c2ccccc2)o1` (configuration not stated) it was -19.5%; in that of `O=C(C/C=N/OCc1c(Cl)cccc1Cl)c1cnc(-c2ccccc2)s1`, 14.6%.
`FCCCOc1ccc(-c2nccc(-c3ccc(Br)cc3)n2)cc1`: the inhibition is 8.4%.
In the case of `O=C(NCc1ccccc1)C1=C[C@@H](c2ccccc2)C[C@@H](OCc2ccc(CO)cc2)O1` it was 61.7% (active); in that of `CCOc1cc(CNc2ccc(O)cc2)cc(Br)c1OCc1ccccc1F`, 29.5%; in that of `CCOC(=O)c1ccc(NC(=O)c2n[nH]c(=O)c3ccccc23)cc1`, -0.1%.
With `CC(=O)c1cc2c(C)cc(=O)oc2cc1O`, the inhibition was 11.3%.
On to `Oc1ccc(/C=N\Nc2cc(N3CCOCC3)nc(N3CCOCC3)n2)c(O)c1`, for which the inhibition was 61.1% (active).
In the case of `COc1cc(OCC(N)=O)cc(OC)c1OC` it was 7.1%.
In the case of `Cc1cc2ncn(CCOc3ccccc3C#N)c2cc1C` it was 0.3%; in that of `O=C(NC(=S)Nc1cnc2ccccc2c1)c1ccccc1`, 10.3%.
As to `NS(=O)(=O)c1cccc(NC(=O)CN2CCN(Cc3ccc4c(c3)OCO4)CC2)c1`, the inhibition was 10%.
In the case of `O=C(Oc1c(Cl)cc(Cl)c2cccnc12)N1CCOCC1` it was 1.1%; in that of `O=C(CCc1ccc(S(=O)(=O)N2CCOCC2)cc1)N/N=C/c1ccc(F)cc1F`, 10.5%; in that of `COc1cc2cnc(Cl)nc2cc1OC`, 54.8% (active).
With `COc1ccc(NC(=O)c2cc(Br)c(Br)s2)cn1`, the inhibition was 53.2% (active).
In the case of `CC(C)(C)CC(C)(C)c1ccc(O)c(CN2CCN(CCC#N)CC2)c1` it was 4.7%.

Values taken from PubChem BioAssay AID1220 (Sanford-Burnham Center for Chemical Genomics, 2008).
